An excerpt weighted towards active compounds, which were near 3% of everything screened.
esBAF inh: blocks esBAF chromatin remodeling in mouse ES cells. Bmi1-luciferase knock-in reporter, 24 h; 100% = twice the neutral-well signal. reporter increase, % at 12.5 µM. 2% of 350,000 active; in the data active = activation above about 40%;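 also: a rise in the Bmi1 reporter signal indicates esBAF inhibition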
Wnt bcat act: activators of Wnt/beta-catenin signaling | Wnt/beta-catenin reporter cell assay, activator, plate reader | activation, % at 9.35 µM | 1.2% of 300,000 active; in the data active = activation above about 30%, passing the limit was not always enough
Statin myotox sup: protects C2C12 myotubes from simvastatin toxicity; 0.78% of 330,000 active; ATP luminescence, 48 h; scaled: DMSO 0, geranylgeraniol control 100; rescue of ATP level, % at 7.49 µM;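 active = mean ATP rescue above about 67%, or every replicate alone reaching that limit, limit read from the data, passing the limit was not always enough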;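 also: myotubes were challenged with 10 µM simvastatin during compound exposure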
MITF act: MITF TRPM1 promoter activation in melanoma cells; 0.75% of 300,000 active; activation, % at 12.5 µM; AID 588334; SK-MEL-5 TRPM1-promoter luciferase, 24 h; % of positive control, neutral wells = 0;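 active = mean activation of at least 80% with every replicate also reaching 80%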
Of the large screens only hits and unclear results are named; the others gave an inactive call.

c1ccc(-c2cc3nc(NCc4cccs4)ccn3n2)cc1	esBAF inh 67 (no result: MITF act)
O=C(C[C@@H]1C=C[C@@H](NS(=O)(=O)c2ccccc2)[C@@H](CO)O1)NCc1ccc(Cl)c(Cl)c1	none (no result: Wnt bcat act, MITF act)
COc1cc(SC)ccc1C(=O)Nc1ccc2c(c1)CCC2	esBAF inh 47
COc1cccc(NC(=O)C(=S)NC2CCCCC2)c1	MITF act 84
O=c1oc(-c2cccs2)nc2sc3c(c12)CCC3	esBAF inh 46 (no result: Wnt bcat act)
CCN1C(=Nc2ccc(Cl)cc2)SC/C1=C\C(=O)OC	esBAF inh 61, MITF act inconclusive
COc1ccc(CN(C)C[C@H]2Oc3ccc(NS(=O)(=O)c4cn(C)cn4)cc3CC(=O)N([C@H](C)CO)C[C@@H]2C)cc1	none (no result: Wnt bcat act, MITF act)
CN(C(=O)CSc1nc(-c2ccccc2)cn1N)C(c1ccccc1)c1ccccc1	Statin myotox sup 78 (no result: Wnt bcat act)
C/C(=N\NC(=O)c1cc(C)[nH]n1)c1ccc(-c2ccccc2)cc1	none
O=C(Nc1ccc(OC(F)F)c(Cl)c1)c1cccc(OC(F)F)c1	MITF act 88 (no result: Wnt bcat act)
C[C@H](CO)N1C[C@H](C)[C@H](CN(C)C(=O)Nc2cccc(F)c2)Oc2ncc(C3=CCCC3)cc2C1=O	none (no result: Wnt bcat act, MITF act)
c1ccc2c(-n3cccn3)cccc2c1	esBAF inh 71 (no result: Wnt bcat act)
CC(C)(C)OC(=O)C[C@H]1C/C=C\C[C@@H](CC(=O)N[C@@H](CO)Cc2ccccc2)C(=O)N2CCC[C@H]2COC1=O	none
c1ccc(Cn2c(SCc3nc4ccccc4s3)nnc2-c2ccco2)cc1	none (no result: Wnt bcat act)
COc1ccccc1NC(=O)C(=O)Nc1ccccn1	Wnt bcat act 36
Cc1ccc(C(=O)/C=C/Nc2cccc(O)c2)cc1	none (no result: Wnt bcat act)
Cc1nnc(SCC(=O)NCc2ccccc2)n1-c1ccccc1	Statin myotox sup 103
Cc1cc(C)cc(C(=O)Nc2nc3ccccc3[nH]2)c1	esBAF inh 80
CCOc1ccc2oc(C(=O)Nc3cc(C)ccn3)c(C)c2c1	Wnt bcat act 42, MITF act inconclusive
COc1ccc(-c2csc(N(CC3CCCO3)C(=O)c3ccccc3)n2)cc1 (stereo unspecified)	none (no result: esBAF inh, Statin myotox sup)
COc1cccc(C(O)c2nc(-c3ccc(N(C)C)cc3)cs2)c1 (stereo unspecified)	esBAF inh 45 (no result: MITF act)
O=C(Nc1ccccc1F)N[C@@H]1CC[C@@H](CCNS(=O)(=O)c2ccc(Cl)cc2)O[C@@H]1CO	none (no result: Wnt bcat act, MITF act)
O=C(C[C@H]1C=C[C@H](NC(=O)Nc2ccc3c(c2)OCO3)[C@@H](CO)O1)NCc1ccc(Cl)cc1	none (no result: Wnt bcat act, MITF act)
COCCNC(=O)C(=O)N/N=C/c1cccs1	none (no result: esBAF inh, Statin myotox sup)
COc1ccccc1C#Cc1ccc2c(c1)O[C@@H](CN(C)C)[C@@H](C)CN([C@H](C)CO)S2(=O)=O	none (no result: Wnt bcat act, MITF act)
CCOc1ccc2nc(-c3ccccc3)[nH]c2c1	none (no result: Wnt bcat act, MITF act)
COC(=O)c1ccc(-c2ccc(Cl)cc2)nc1C	MITF act 93 (no result: Wnt bcat act)
O=c1[nH]c(COc2ccc(Cl)cc2Cl)nc2ccccc12	esBAF inh 73
S=C(NNc1ccnc2cc(Cl)ccc12)Nc1ccc(Cl)cc1Cl	esBAF inh 49
COc1ccc(C(=O)Nc2ccc3c(c2)C(=O)N(C)C[C@H](OC)[C@H](C)CN(C)[C@H](C)CO3)cc1	none (no result: Wnt bcat act, MITF act)
COc1ccc(N=c2oc3ccc(OC)cc3cc2-c2nc3ccccc3[nH]2)cc1	esBAF inh 60 (no result: Wnt bcat act)
CCOC(=O)C1=C(C)N(C[C@@H]2CC[C@@H](Cc3ccc4cc(OC)ccc4c3)O2)C(=O)NC1c1ccc(OC)cc1 (stereo partly specified)	none
CSc1ccccc1NC(=O)COc1ccc(Cl)cc1Cl	esBAF inh 47 (no result: Wnt bcat act)
CCC(=O)Nc1c(C#N)c2nc3ccccc3nc2n1-c1ccccc1C	Statin myotox sup 192
CCC(=O)n1nc(-c2ccc(Cl)cc2)nc1SC	esBAF inh 71, Wnt bcat act 40
Cn1cc(Br)c(C(=O)Nc2sc3c(c2C(N)=O)CCCC3)n1	esBAF inh 67, MITF act 85
CC1Oc2ccccc2C(=O)N(CC(=O)c2ccc3c(c2)OCCO3)C1=O (stereo unspecified)	none

High-throughput results as filed in PubChem.
